Source: PubChem
Sm TGR block: qHTS Assay for the Inhibitors of Schistosoma Mansoni Peroxiredoxins | Schistosoma mansoni thioredoxin glutathione reductase (TGR), Q962Y6 | purified TGR, DTNB reduction, TNB absorbance 405 nm | Potency, µM (doses to about 114 µM), hits mostly inhibitors | 3% of 360,000 active; note: nearly all actives have a fitted effect of over 60% in size
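Kinetic colorimetric format: TGR-catalysed, NADPH-driven DTNB reduction monitored via TNB absorbance. Enzyme dispensed at 20 nM; compound exposure 15 min at room temperature before reaction start.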
Shiga toxin inh: A qHTS for Small Molecule Inhibitors of Shiga Toxin; Vero cells, Shiga toxin protein synthesis inhibition reporter; inhibition, % at 38.7 µM; 9.2% of 290,000 active; in the data active = inhibition mostly above about 28%, no sharp cut-off; inactive = mostly below about 43%
TbPYK inhibitor: qHTS of Trypanosoma Brucei Inhibitors; Potency, µM (highest dose often 76.8 µM), most hits filed as inhibitors; 0.12% of 410,000 active; pyruvate kinase (Trypanosoma brucei), Q57TT1; TbPYK enzyme, Kinase-Glo Plus ATP luminescence, 45 min; note: nearly all actives have a fitted effect of over 50% in size
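Quantitative HTS: titrated library compounds versus trypanosomal pyruvate kinase in TEA buffer (pH 7.2) containing KCl, MgCl2, BSA and Tween-20. Reactions were initiated with ADP, 130 uM final. Kinase-Glo Plus luminescence was read after 45 min at RT.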
CHX counter: Cycloheximide Counterscreen for Small Molecule Inhibitors of Shiga Toxin. cell reporter, cycloheximide protein synthesis inhibition counterscreen. max response, %. 12% of 300,000 active. AID 2314, 2010; in the data active = max response mostly above about 13%, no sharp cut-off; inactive = mostly below about 14%; note: read at 38.3 µM for the half of the compounds with a filed dose
FBPA Giardia inh: qHTS Assay for Inhibitors of Fructose-1,6-bisphosphate Aldolase from Giardia Lamblia; purified Giardia FBPA; Potency, µM (doses to about 59.6 µM), hits mostly inhibitors; 0.71% of 290,000 active; A8B2U2; AID 2451, 2010; note: nearly all actives have a fitted effect of over 55% in size
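Giardia FBPA (40 nM reagent) was preincubated 10 min at RT with compound (up to 57.5 uM final), then substrate plus GAPDH/TPI/NAD/arsenate coupling system with diaphorase/resazurin was added; resorufin fluorescence (525/598 nm) was read after 20 min.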
LmPK inhibitor: qHTS Assay for Inhibitors of Leishmania Mexicana Pyruvate Kinase (LmPK) | purified LmPK, Kinase-Glo ATP luminescence, 1 h | Q27686 | 0.37% of 290,000 active | AID 1721, 2009 | Potency, µM (titrated, usually from 57.5 µM), most hits filed as inhibitors
Target sequence (Q27686 whole entry, looked up): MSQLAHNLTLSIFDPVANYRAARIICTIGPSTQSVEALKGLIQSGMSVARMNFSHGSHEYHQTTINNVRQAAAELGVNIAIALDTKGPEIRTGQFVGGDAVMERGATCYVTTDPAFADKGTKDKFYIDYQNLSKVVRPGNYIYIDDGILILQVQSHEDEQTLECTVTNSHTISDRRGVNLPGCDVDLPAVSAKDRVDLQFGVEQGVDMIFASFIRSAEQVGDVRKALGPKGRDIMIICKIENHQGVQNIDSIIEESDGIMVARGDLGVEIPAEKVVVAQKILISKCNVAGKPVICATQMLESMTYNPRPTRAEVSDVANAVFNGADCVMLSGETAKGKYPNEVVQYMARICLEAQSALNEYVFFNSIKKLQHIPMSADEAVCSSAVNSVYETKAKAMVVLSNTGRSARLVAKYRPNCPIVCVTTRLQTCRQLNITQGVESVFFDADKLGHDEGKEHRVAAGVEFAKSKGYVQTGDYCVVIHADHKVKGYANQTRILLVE
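Purified LmPK (0.1 nM) converted ADP (0.1 mM) to ATP with PEP (0.5 mM) in imidazole buffer pH 7.2 with KCl and MgCl2, 1 h at room temperature. ATP was read by Kinase-Glo luminescence; data normalized to uninhibited and no-enzyme controls.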
Of the large screens only hits and unclear results are named; the others gave an inactive call. Many of the other results were omitted from the sample, so hits are more common in it than they were. Unless noted, calls come from the whole dose curve; as a rule, active = well fitted curve in the direction sought with a large enough effect; inconclusive = small, poorly fitted or top-dose-only effect, or another doubt; inactive = no such curve, though single readings can be large; an effect the other way counts as inactive or inconclusive.

CCCNC(=O)C1Cc2cc(S(=O)(=O)N3CCCCCC3)ccc2N1C(C)=O (configuration not stated)	none (no result: Shiga toxin inh, CHX counter, FBPA Giardia inh, LmPK inhibitor)
COc1cccc(C(=O)N/N=c2\sc3ccccc3n2C)c1	CHX counter 15
COc1ccc(Cn2c(SCC#N)nc3ccc(N4CCOCC4)cc3c2=O)cc1	Sm TGR block inconclusive, Shiga toxin inh 124, CHX counter 58, FBPA Giardia inh inconclusive
COc1cccc(/C=N/Nc2nc(C)cc(=O)[nH]2)c1OC	Shiga toxin inh 45, CHX counter 21
Cc1ccc(OC(=O)CN2C(=O)c3ccccc3C2=O)cc1C	none
O=C1CCC(C(=O)N2CCCO2)CN1Cc1cccc(C(F)(F)F)c1 (configuration not stated)	Shiga toxin inh 44, CHX counter 29
CCN(CC)C(=O)CSc1ncnc2sc(-c3ccccc3)cc12	none (no result: TbPYK inhibitor)
O=C(N/N=C/c1cccc(OC(=O)c2ccccc2Cl)c1)c1cccnc1	Shiga toxin inh 49, CHX counter 25
CCc1cccc(NC(=O)Cc2ccc(OC)c(OC)c2)c1	none
CC(=O)Nc1ccc(C2Nc3cc(C)c(C)cc3NC3=C2C(=O)CC(C)(C)C3)cc1 (configuration not stated)	Shiga toxin inh 40, CHX counter 36
Cc1ccc(NP(=O)(Nc2ccc(C)cc2)Oc2ccccc2)cc1	CHX counter 24
Cc1ccc(S(=O)(=O)ON2C(=O)c3ccccc3C2=O)c(C)c1	Sm TGR block 1.4µM, LmPK inhibitor inconclusive
COc1cccc(NC(=O)c2ccc(NC(=O)C(C)C)cc2)c1	Shiga toxin inh 52, CHX counter 23
COc1ccc(C(=O)CSc2nc(C)cc(=O)[nH]2)cc1	none
CN(C)/C=C1/OC(=O)C(C#N)=C1c1ccc(Cl)cc1	none
CCOC(=O)C1=C(N)OC2=C(C(=O)CCC2)C1c1cccs1 (configuration not stated)	FBPA Giardia inh 13µM
CC(C)(C)SCCNC(=O)COc1ccccc1	CHX counter 27.4
CC(=O)Nc1ccc(C2NC(C(=O)O)CCC2C)cc1 (configuration not stated)	none (no result: Sm TGR block, Shiga toxin inh, TbPYK inhibitor, CHX counter, LmPK inhibitor)
CN(C)C(=O)COc1ccc2ccc(=O)oc2c1	none
O=[N+]([O-])c1cccc(-c2nc3ccc([N+](=O)[O-])cc3[nH]2)c1	FBPA Giardia inh inconclusive
COc1ccc(/C=N/NC(=O)c2cc(-c3ccc4c(c3)OCO4)n[nH]2)cc1OC	CHX counter 29
COc1ccccc1CNC(=O)COC(=O)CSc1ccc(C)c(C)c1	none (no result: Shiga toxin inh, CHX counter, FBPA Giardia inh, LmPK inhibitor)
CCOC(=O)N/N=C1/C[C@@H](O)[C@@H](O)[C@@H]2[C@@H]3C(=O)N([C@@H](C)c4ccccc4)C(=O)[C@H]3CC[C@@H]12	none (no result: Sm TGR block, Shiga toxin inh, TbPYK inhibitor, CHX counter, LmPK inhibitor)
Cc1ccc(NC(=O)NCc2cccn2C)cc1C	Shiga toxin inh 59, CHX counter 18
Clc1ccccc1-c1nnc(-c2ccc3c(c2)OCO3)o1	Shiga toxin inh 93, CHX counter 29
Cc1nc2c(O)cccc2cc1CO	FBPA Giardia inh 19.9µM
CCN(CC)CCN=Cc1c(O)n(CCc2ccccc2)c(=O)[nH]c1=O	Sm TGR block 25.1µM
COCCCC1CCN(C(=O)C2CCC(=O)N(CCc3ccccc3)C2)CC1 (configuration not stated)	Shiga toxin inh 56, CHX counter 46
C/C(=N\N=C(/N)SC1CC(=O)N(c2ccccc2)C1=O)c1cccs1 (configuration not stated)	none
O=C(CNC(=O)c1ccccc1Br)N/N=C/c1cccnc1	none
NS(=O)(=O)c1ccc(N=Nc2ccc(O)c3ncccc23)cc1	Sm TGR block 56µM, FBPA Giardia inh inconclusive
Cn1cnc2cc(NC(=O)c3ccco3)ccc21	Shiga toxin inh 79, CHX counter 25
O=C(c1cc2cc(Br)ccc2s1)N1CCOCC1	CHX counter 21
Cc1cccc(OCC(=O)Nc2cccc(O)c2)c1	Shiga toxin inh active, CHX counter 30
CC1(C)Oc2ccc3ccc(=O)oc3c2[C@@H](O)[C@@H]1O	none (no result: Shiga toxin inh, CHX counter, FBPA Giardia inh, LmPK inhibitor)
